Measurements reported in PubChem BioAssay AID720597 (Broad Institute, 2013).
Results with a measured potency or affinity are listed apart. Activity calls are given as the source filed them.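 Rule for the calls: active = fitted half-maximal dose no more than twice the top valid tested dose, for compounds that lower signal; inconclusive = fit invalid, or curve flat with activity between -70 and -30; inactive = potency past limit, curve flat within ±30, or signal increasing.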

molecular target: NAD-dependent protein deacylase sirtuin-5, mitochondrial (Homo sapiens) (UniProt Q9NXA8); experiment: blockers of sirtuin-5 peptide desuccinylation – biochemical, fluorescence imaging, cherry-pick, set 6, dose response (AID 720597); conditions: Purified SirT5, succinyl-peptide-AMC/trypsin fluorescence; series mostly up to 15 µM; activity change, negative = inhibition: at the top concentration;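 note: lower AMC signal can also come from blocking the trypsin step; 0% = median of neutral control wells and -100% = median of positive control wells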
Sequence (Q9NXA8 whole entry, looked up): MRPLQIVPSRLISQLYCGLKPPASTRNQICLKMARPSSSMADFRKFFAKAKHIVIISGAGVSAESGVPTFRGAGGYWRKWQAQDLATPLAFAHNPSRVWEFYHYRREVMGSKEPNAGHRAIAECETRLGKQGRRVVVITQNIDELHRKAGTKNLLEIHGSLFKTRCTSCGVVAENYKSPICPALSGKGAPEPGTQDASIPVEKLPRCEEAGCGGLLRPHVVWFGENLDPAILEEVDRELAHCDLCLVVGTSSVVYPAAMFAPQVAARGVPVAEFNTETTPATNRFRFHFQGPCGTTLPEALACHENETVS

Activity change, negative = inhibition, inactive:
COc1ccc(S(=O)(=O)N(C)C[C@@H]2OCCCC[C@H](C)Oc3ccc(NS(=O)(=O)c4cccs4)cc3C(=O)N([C@@H](C)CO)C[C@H]2C)cc1 -24.6%, COc1ccc(NC(=O)N(C)C[C@H]2Oc3cc(C#CCC(C)C)ccc3S(=O)(=O)N([C@@H](C)CO)C[C@H]2C)cc1 10.4%, COc1cccc(S(=O)(=O)N(C)C[C@@H]2Oc3cc(C4=CCCCC4)ccc3S(=O)(=O)N([C@H](C)CO)C[C@@H]2C)c1 18.7%, C[C@H]1CN([C@@H](C)CO)C(=O)c2cc(C#CCN(C)C)cnc2O[C@H]1CN(C)S(=O)(=O)c1ccccc1 -12.4%, C[C@@H]1CN([C@@H](C)CO)S(=O)(=O)c2ccc(C3=CCCCC3)cc2O[C@@H]1CN(C)S(=O)(=O)c1ccc(F)cc1 -28.7%, C[C@H](CO)N1C[C@H](C)[C@H](CN(C)S(=O)(=O)c2ccc(Cl)cc2)OCCCC[C@H](C)Oc2ccc(NS(=O)(=O)c3ccc(F)cc3)cc2C1=O -7.61%, C[C@@H]1CN([C@@H](C)CO)S(=O)(=O)c2ccc(C#CC3CC3)cc2O[C@@H]1CN(C)C(=O)c1cccc(F)c1 -3.94%, COCC#Cc1cnc2c(c1)C(=O)N([C@@H](C)CO)C[C@@H](C)[C@@H](CN(C)C(=O)c1ccc(F)cc1)O2 -7.36%, O=C(C[C@@H]1CC[C@@H](NS(=O)(=O)c2ccc(F)cc2)[C@@H](CO)O1)N1CCC(Cc2ccccc2)CC1 -27.4%, C[C@@H]1CN([C@H](C)CO)C(=O)c2cccc(NC(=O)CCCCCC(=O)Nc3ccccc3N)c2O[C@H]1CN(C)Cc1ccc(Oc2ccccc2)cc1 -13%, Cc1ccc(S(=O)(=O)N(C)C[C@@H]2OCCCC[C@H](C)Oc3ccc(NS(=O)(=O)c4ccc(F)cc4)cc3C(=O)N([C@H](C)CO)C[C@H]2C)cc1 -26.5%, C[C@H]1CN([C@@H](C)CO)C(=O)c2c(c3ccccc3n2C)-c2ccccc2CO[C@H]1CN(C)S(=O)(=O)c1ccc(F)cc1 -7.94%, C[C@H]1CN([C@@H](C)CO)S(=O)(=O)c2ccc(-c3cncnc3)cc2O[C@H]1CN(C)Cc1ccc(Oc2ccccc2)cc1 -0.447%, CCN(C[C@H]1[C@@H](c2ccc(-c3ccccc3F)cc2)[C@@H](CO)N1C(C)=O)C(C)=O -4.98%, O=C(NCC[C@H]1CC[C@H](NC(=O)C2CC2)[C@@H](CO)O1)c1cc(Cl)cc(Cl)c1 29%, COc1ccc(S(=O)(=O)N(C)C[C@@H]2OCCCC[C@H](C)Oc3ccc(NS(=O)(=O)c4ccc(F)cc4)cc3C(=O)N([C@@H](C)CO)C[C@@H]2C)cc1 -4.84%, C[C@H]1CN([C@@H](C)CO)C(=O)c2ccccc2-c2ccccc2CO[C@@H]1CN(C)Cc1cccc(C(F)(F)F)c1 -11.3%, C[C@H]1CN([C@@H](C)CO)S(=O)(=O)c2ccc(C#CC3CC3)cc2O[C@H]1CN(C)Cc1ccccc1F 2.45%
